Source: PubChem BioAssay (several laboratories)
MITF TRPM1 inh = inhibitors of MITF-dependent TRPM1 promoter reporter, primary screen, cell-based, SK-MEL-5, single point, luciferase. SK-MEL-5 TRPM1 promoter luciferase, 24 h. inhibition, % at 12.5 µM. 330,000 tested, 0.83% active;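 active means mean inhibition across replicates of 60% or more, whatever share of single replicates reaches that level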
HIF-2a block = HIF-2a reporter inhibitors, primary screen, luminescence, 786-0 RCC cells. 786-0 RCC cells HIF-2a reporter, luciferase luminescence, overnight. AID 624352, 2012. 360,000 tested, 0.72% active. inhibition, % at 18.8 µM;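 active means inhibition of the luminescence signal of 40% or more relative to plate controls, in a single-dose primary screen at 18.75 µM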
ABHD5-PLIN5 inh = ABHD5-PLIN5 interaction inhibitors, primary screen, cell lysate, split luciferase complementation, luminescence; Perilipin-5 (Homo sapiens) + 1-acylglycerol-3-phosphate O-acyltransferase ABHD5 (Homo …; Split G. princeps luciferase complementation, 4 h; inhibition, % at 4 µM; 360,000 tested, 0.78% active; AID 602281, 2012;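 active means inhibition above the mean inhibition across every tested compound plus 3 SD, cut at about 22% in these data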;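 further: 0% = DMSO only wells and the 100% control is not disclosed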
Target sequence (Q00G26 whole entry, looked up): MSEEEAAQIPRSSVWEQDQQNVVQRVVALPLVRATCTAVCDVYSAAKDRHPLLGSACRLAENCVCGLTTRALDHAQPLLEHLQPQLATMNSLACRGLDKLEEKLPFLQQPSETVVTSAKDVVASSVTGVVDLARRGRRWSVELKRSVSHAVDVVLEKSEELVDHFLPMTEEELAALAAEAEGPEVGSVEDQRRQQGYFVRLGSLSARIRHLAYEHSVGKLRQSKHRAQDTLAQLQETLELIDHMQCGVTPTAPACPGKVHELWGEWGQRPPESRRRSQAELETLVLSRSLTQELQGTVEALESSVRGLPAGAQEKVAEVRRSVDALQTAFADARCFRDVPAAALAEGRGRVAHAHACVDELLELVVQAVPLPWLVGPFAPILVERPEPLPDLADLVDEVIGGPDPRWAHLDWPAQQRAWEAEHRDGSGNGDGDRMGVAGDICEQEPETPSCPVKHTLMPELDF
Target sequence (Q8WTS1 whole entry, looked up): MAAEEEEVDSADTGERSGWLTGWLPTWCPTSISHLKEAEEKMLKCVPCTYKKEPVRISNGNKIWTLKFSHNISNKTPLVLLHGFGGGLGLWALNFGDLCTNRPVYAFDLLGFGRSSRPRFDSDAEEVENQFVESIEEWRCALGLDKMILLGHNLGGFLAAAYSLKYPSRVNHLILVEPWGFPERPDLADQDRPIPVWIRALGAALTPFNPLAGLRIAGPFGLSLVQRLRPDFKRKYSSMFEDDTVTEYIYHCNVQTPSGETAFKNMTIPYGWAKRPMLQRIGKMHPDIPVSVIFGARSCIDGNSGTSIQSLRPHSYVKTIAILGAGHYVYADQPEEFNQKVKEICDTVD
CF NFkB block = inhibitors of PAF-induced NF-kB signaling, primary screen, cell-based, GFP fluorescence, uHTS; 360,000 tested, 0.86% active; inhibition, % at 5 µM; KKLEB NF-kB-GFP reporter, GFP fluorescence overnight;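 active means at least 50% inhibition at 5 µM, scaled per plate between neutral and stimulator controls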;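 further: PAF is a Pseudomonas aeruginosa culture filtrate used as stimulus; plate controls were PAF-stimulated DMSO wells for no effect and unstimulated DMSO wells for full effect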
Peg3 promoter = Peg3 promoter-driven luciferase inhibitors, primary screen, cell-based, HeLa, luciferase luminescence; HeLa PEG-Prom luciferase reporter, overnight; inhibition, % at 20 µM; 360,000 tested, 1.7% active; AID 588405, 2011;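 active means inhibition of at least 50% at 20 µM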
KKLEB cytotox = cytotoxicity in KKLEB CF airway cells, primary screen, cytotoxicity control for CF NF-kB inhibitor project, cell-based, uHTS, fluorescence assay plates; 360,000 tested, 0.36% active; AID 602141, 2011; KKLEB CF airway cells viability, ATPlite luminescence, overnight; active compounds read low; cells stimulated with P. aeruginosa culture filtrate; activity change (cytotoxicity), % at 5 µM;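 active means corrected activity change at or below -50% at 5 µM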
ABHD5 PLIN5 conf = ABHD5-PLIN5 interaction inhibitors, confirmation, biochemical, luminescence; 2,200 tested, 67% active; shares compounds with ABHD5-PLIN5 inh; inhibition, % at 4 µM; in the data active means inhibition above about 23%;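 further: 0% = DMSO vehicle wells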
HNF4 counter = HNF4 dimerization inhibitors, counter-screen for ABHD5-PLIN5 interaction inhibitor project, biochemical, split-luciferase complementation, luminescence; shares compounds with ABHD5-PLIN5 inh; AID 651674, 2012; 2,200 tested, 77% active; inhibition, % at 4 µM;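 active means mean inhibition across replicate wells exceeding the computed hit threshold, cut at about 13% in these data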;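 further: light from luciferase halves that rejoin when HNF4 fusion proteins dimerize; 0% = DMSO only wells and the 100% control is not given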
Starred values were filed as active, the others as inactive; nt = no result given. This is a sample that favours compounds with a hit; in the whole collection about 3% have one here.

SMILES	MITF TRPM1 inh	HIF-2a block	ABHD5-PLIN5 inh	CF NFkB block	Peg3 promoter	KKLEB cytotox	ABHD5 PLIN5 conf	HNF4 counter
Cc1cc(C)c2sc(N(CCCN(C)C)C(=O)c3ccc(Br)s3)nc2c1	-4	-5	23*	36	43	-8	17	9
C#CCOCCOCCOCCNc1nc(N2CCN(C(=O)[C@H]([C@@H](C)CC)n3cc([C@@H](N)Cc4ccc(O)cc4)nn3)CC2)nc(N2CCN(C(=O)[C@H](Cc3cc4ccccc4[nH]3)n3cc([C@@H](N)CC(C)C)nn3)CC2)n1	10	4	22	12	-11	-11	nt	nt
O=c1[nH]c(/C=C/c2ccc([N+](=O)[O-])cc2)c([N+](=O)[O-])c(=O)[nH]1	-1	9	50*	16	2	-9	85*	79*
COc1ccccc1N(C(C)=O)C1=C(Cl)C(=O)c2ccccc2C1=O	nt	88*	93*	51*	100*	-44	100*	111*
CC(=O)c1ccc(NC(=O)c2ccc([N+](=O)[O-])o2)cc1	18	20	-6	11	31	0	nt	nt
O=C(CN1C(=O)S/C(=C\c2ccccc2)C1=O)Nc1cc([N+](=O)[O-])ccc1O	-11	-10	8	9	-21	14	nt	nt
Cc1ccc(C(=O)COC(=O)COc2ccccc2[N+](=O)[O-])s1	nt	5	-3	11	12	7	nt	nt
CC(c1ccccc1)n1ccnc1CO (stereo not given)	nt	5	1	6	10	-3	nt	nt
COc1cc(C)nc(NCc2ccccc2)n1	-9	1	-4	-8	-9	-10	nt	nt
O=C(NC1CC1)c1ccccc1	nt	16	-5	-12	2	2	nt	nt
Nc1sccc1C(=O)N1CCN(c2ccccc2)CC1	nt	-5	30*	nt	nt	nt	1	42*
COC(=O)c1sc2ccccc2c1NC(=O)c1ccc(S(=O)(=O)N2CC(C)CC(C)C2)cc1 (stereo not given)	-2	-3	-5	18	9	-21	nt	nt
Cc1ccc(NC(=O)CCNC(=O)c2ccc(Br)cc2)cc1S(=O)(=O)N1CCCCCC1	13	8	4	16	13	-20	nt	nt
Cc1cccc(OCCNc2cc(N3CCN(CCO)CC3)ccc2[N+](=O)[O-])c1	-13	-25	27*	-28	10	-19	16	9
CCC(C)NC(=O)Nc1ccc2c(c1)N(C)C(=O)c1ccccc1S2 (stereo not given)	5	4	46*	20	29	-4	60*	0
O=C(NCc1ccccc1)C(c1ccccc1)n1c(=O)c(-c2ccco2)nc2ccccc21 (stereo not given)	nt	-12	74*	nt	nt	nt	48*	12
O=C(NCc1ccco1)Nc1ccc2nsnc2c1	-15	-64	38*	19	-61	-4	50*	82*
COc1ccccc1C(=O)/C=C/c1ccc(N2CCCCC2)c([N+](=O)[O-])c1	5	44*	37*	-2	105*	-34	64*	67*
O=C(NCc1ccccc1)C(c1ccc(C(F)(F)F)cc1)n1c(=O)c(-c2ccco2)nc2ccccc21 (stereo not given)	nt	-4	74*	nt	nt	nt	95*	44*
CSCC[C@H](N)C(=O)N1CCC(C(=O)N[C@@H](C)C(=O)NCc2ccc(F)cc2)CC1	-3	5	-8	10	-2	0	nt	nt
CCC1(c2ccccc2)CN(C)C1=O (stereo not given)	nt	14	-4	-48	-3	12	nt	nt
CCCCCc1cc(=O)oc2c(C(CCN3CCCCC3)c3ccc(OC)cc3)c(OC)cc(OC)c12 (stereo not given)	92*	-1	26*	53*	102*	-56*	7	6
CCOC(=O)c1c(-c2ccc(C)o2)csc1NC(=O)CN(C)CC(=O)Nc1ccc(C)cc1	-21	1	26*	1	21	5	18	53*
O=C(/C=C/c1c(F)cccc1Cl)c1ccc(F)cc1	-2	-16	31*	-10	9	0	95*	91*
CC(C)Oc1ccc(C(=O)/C=C2/C(=O)Nc3ccccc32)cc1	-1	-7	62*	15	5	-16	82*	86*
SMILES	MITF TRPM1 inh	HIF-2a block	ABHD5-PLIN5 inh	CF NFkB block	Peg3 promoter	KKLEB cytotox	ABHD5 PLIN5 conf	HNF4 counter
C[C@H](CO)N1C[C@H](C)[C@@H](CN(C)S(C)(=O)=O)Oc2ccc(N(C)C)cc2C1=O	8	14	0	-13	3	-5	nt	nt
CCCCn1c(=O)n(CC(=O)Nc2ccc(C)c(Cl)c2)c(=O)c2c1ncn2Cc1ccco1	3	7	36*	13	13	-14	26*	9
CC(=O)Cc1cc(O)c2ccccc2c1OC(=O)c1ccc(Br)cc1	19	23	73*	11	15	-8	83*	13*
COCCNC(=O)CCc1c(C)nc2c(c(C)nn2-c2ccc(C)cc2)c1C	12	21	3	2	14	-11	nt	nt
COCCN(CC(=O)Nc1cccc(C)c1C)C(=O)c1cc2c(s1)CCC2	nt	0	4	11	17	3	nt	nt
NC(=O)N/N=C\c1cc(Br)ccc1O	-4	12	0	1	13	14	nt	nt
Clc1ccc(-c2cnnc(-c3ccccn3)n2)cc1	-88	-277	-2	-32	-255	-22	nt	nt
COCc1c(C(=O)Nc2nnc(C3CC3)s2)oc2ccccc12	nt	-67	-10	-56	-44	5	nt	nt
CCOc1ccc(C(C)=O)cc1N1C(=O)C2C3C=CC(O3)C2C1=O (stereo not given)	-1	23	30*	10	45	-2	17	80*
CN(CC(=O)Nc1ccc(Cl)c(C(F)(F)F)c1)C(=O)c1cnccn1	5	10	4	-2	4	1	nt	nt
CN=C(Nc1cccnc1)c1ccccc1	-21	11	3	-16	4	2	nt	nt
O=C(/C=C/c1ccc2c(c1)OCO2)c1cccnc1	-2	25	28*	-12	8	5	63*	54*
O=C(O)c1ccccc1Sc1c([N+](=O)[O-])cc(C(F)(F)F)cc1[N+](=O)[O-]	3	10	27*	2	-9	3	47*	30*
COc1ccccc1OCC(=O)NC1CC(C)(C)NC(C)(C)C1	4	14	-1	1	5	5	nt	nt
CCC(=O)Nc1cccc(C(=O)/C=C/c2ccc(F)cc2)c1	62*	27	46*	47	100*	0	92*	85*
